Results published in PubChem BioAssay (EPA / NIEHS).
Results filed as inconclusive are left out. Activity calls are given as the source filed them. How the source made its calls: active means hit-call score of the fitted dose curve at least 0.9, where 1 is the maximum; inconclusive means response in the unintended direction; inactive means score below 0.9.

assay: TOX21_PR_LUC_Followup_Agonist_viability: Viability Assessment in the Tox21 HEK293 Progesterone Receptor (PR) Agonism Luciferase Follow-Up Assay (AID 2283941);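 further: loss of signal means cytotoxicity so actives lower viability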
Procedure, shortened: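 Cytotoxicity counter-screen: ATP content by CellTiter-Glo luminescence, loss of signal = reduced viability. HEK293-PR-A-luc, 3,000 cells/well, compound exposure 16 h, 37C.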

| SMILES | outcome |
| --- | --- |
| CCN(CC)CC(=O)OCC(=O)[C@@]1(O)CC[C@H]2[C@@H]3CCC4=CC(=O)CC[C@]4(C)[C@H]3[C@@H](O)C[C@@]21C | inactive |
| C/C=C1\C(=O)C[C@H]2[C@@H]3CCC4=CC(=O)CC[C@]4(C)[C@H]3CC[C@]12C | inactive |
| C[C@@H]1CC(=O)NN=C1c1ccc(NN=C(C#N)C#N)cc1 | inactive |
| CC(=O)O[C@H]1CC[C@@]2(C)C(=CC[C@@H]3[C@@H]2CC[C@]2(C)C(C(C)=O)=CC[C@@H]32)C1 | inactive |
| C[C@@H]1C[C@H]2[C@@H]3C[C@H](F)C4=CC(=O)C=C[C@]4(C)[C@@]3(F)[C@@H](O)C[C@]2(C)[C@@]1(O)C(=O)CO | inactive |
| C[C@@H]1C[C@H]2[C@@H]3CCC4=CC(=O)C=C[C@]4(C)[C@@]3(F)[C@@H](O)C[C@]2(C)[C@@]1(O)C(=O)COC(=O)c1ccncc1 | inactive |
| CCC(=O)Oc1ccc2c(c1)CC[C@@H]1[C@@H]2CC[C@@]2(C)[C@H]1C[C@@H](OC(=O)CC)[C@@H]2OC(=O)CC | inactive |
| CC(=O)O[C@@H]1CC2C3CCc4cc(OC(=O)c5ccccc5)ccc4C3CCC2(C)[C@H]1OC(C)=O (some centres not stated) | inactive |
| Clc1ccccc1CN1CCc2sccc2C1 | inactive |
| COC(=O)C1=C(C)NC(C)=C(C(=O)OC(C)C)C1c1cccc2nonc12 (configuration not stated) | inactive |
| CC(=O)OCC(=O)[C@H]1CC[C@H]2[C@@H]3CCC4=CC(=O)CC[C@]4(C)[C@H]3CC[C@]12C | inactive |
| CCC(=O)O[C@]1(C(=O)COC)[C@@H](C)C[C@H]2[C@@H]3CCC4=CC(=O)C=C[C@]4(C)C3(F)[C@@H](O)C[C@@]21C (some centres not stated) | inactive |
| COC(=O)[C@@H]1CC2=CC(=O)CC[C@]2(C)[C@@]23O[C@@H]2C[C@@]2(C)[C@@H](CC[C@@]24CCC(=O)O4)[C@H]13 | inactive |
| C/C=C1/C(=O)C[C@H]2[C@@H]3CCC4=CC(=O)CC[C@]4(C)[C@H]3CC[C@]12C | inactive |
| CC(=O)OCC(=O)[C@@]1(O)CC[C@H]2[C@@H]3CCC4=CC(=O)CC[C@]4(C)[C@H]3C(=O)C[C@@]21C | inactive |
| C[C@]12CCC(=O)C=C1CC[C@H]1[C@@H]3CC[C@](O)(C(=O)CO)[C@@]3(C)C[C@H](O)[C@@]12F | inactive |
| CC(C)(C)C(O)/C=C/c1ccc2c(c1)OCO2 (configuration not stated) | inactive |
